According to PubChem BioAssay AID1813 (Broad Institute, 2009):
Out of some 300,000 compounds screened, about 2,500 (0.83%) were called active. For the sample, actives were picked, then their nearest neighbours and some compounds at random. Values without a mark were called inactive. No stated cut-off is given here; in the data, active means inhibition above about 60%; inconclusive means no clear call, values can overlap the other calls; inactive means below that.

Assay: MLPCN primary screen, SNCA 5' untranslated region (AID 1813);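 further: H4 neuroglioblastoma cells stably carrying SNCA 5'UTR luciferase fusion; 0% = DMSO wells and 100% = positive control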
Details: alpha-synuclein 5'UTR reporter, inhibitor activity; hits give high values; tested at 7.5 µM

Row | SMILES | inhibition
1 | CC(=O)Nc1ccc(N2C(=O)C3C4CC(=O)C(c5ccccc54)C3C2=O)cc1 (configuration not stated) | 17.3%
2 | CCOc1cc2[nH]c(=S)n(Cc3ccc(C(=O)NCCOC)cc3)c(=O)c2cc1OCC | 13.8%
3 | CCN(C(=O)c1cc([N+](=O)[O-])ccc1NCc1cccnc1)c1ccccc1 | 14.1%
4 | COc1ccc(C(=O)c2c3ccc([N+](=O)[O-])cc3[n+]([O-])n2CCCN)cc1 | 63.1% (active)
5 | COc1ccccc1N=Cc1c(O)c2ccccc2oc1=O | 3.79%
6 | Cc1ccc(/C=C2\SC(=S)N(CCC(=O)Nc3ccc(O)cc3)C2=O)cc1 | 0.184%
7 | CN1C(=O)[C@H]2[C@@H](C3CC3)N3C(=O)CN(Cc4ccccc4)C(=O)[C@@]3(C)[C@H]2C1=O | -12.7%
8 | O=C(CNCc1ccc(F)cc1)Nc1ccccc1-c1ccccc1 | 16.3%
9 | O=C(O)C1CCCCC1C(=O)N1CCN(S(=O)(=O)c2ccc(F)cc2)CC1 (configuration not stated) | -5.32%
10 | Nc1nonc1-n1nnc(C(=O)N/N=C/c2ccccc2O)c1CN1CCCC1 | 14.3%
11 | CCC1CO/C(=C(\C(=C(Cl)Cl)N2CCOCC2)[N+](=O)[O-])N1 (configuration not stated) | -4.02%
12 | O=C1CCCN2N=C(SCC(=O)Nc3ccc(Br)cc3)SC2=N1 | 10.7%
13 | O=C(NCCCCCCCCCNC(=O)C(F)(F)F)C(F)(F)F | 9.8%
14 | CC(C)CCn1c(=O)c2c(nc3n2CCCN3Cc2ccccc2)n(C)c1=O | 23.1%
15 | Cc1cn(C2C=CC(CO)O2)c(=O)[nH]c1=O (configuration not stated) | -0.0254%
16 | CCOc1ccc(C(C(=O)NC2CCCC2)N(C(=O)c2snc(C(N)=O)c2N)C2CCCC2)cc1 (configuration not stated) | 1.96%
17 | CN(C)CCNC(=O)c1[nH]nc2c1CCc1ccccc1-2 | -73.6%
18 | CC(C)(C)c1cc(C(=O)N/N=C/c2ccc([N+](=O)[O-])s2)n[nH]1 | 64% (active)
19 | O=C(NN1C(=O)C2C(C1=O)C1C=CC2C12CC2)c1ccccc1Cl (configuration not stated) | 12.2%
20 | COC(=O)c1sc(NC(=O)c2ccc(OC)cc2OC)nc1C | 101% (active)
21 | C/C(=N\NC(=O)Cc1ccc(F)cc1)c1ccc(F)cc1 | 20.6%
22 | COCC(=O)N=Nc1c(O)[nH]c2ccccc12 | 3.62%
23 | CN1C(=O)/C(=C/c2ccc(C(=O)NC3CCCC3)cc2)Oc2ccccc21 | -48%
24 | CCc1ccc(OCC2c3cc(OC)c(OC)cc3CCN2C(C)=O)cc1 (configuration not stated) | 0.678%
25 | COc1ccccc1N1CCN(C(=O)c2cc(=O)c3cc(C)cc(C)c3o2)CC1 | 78.3% (active)

Row | SMILES | inhibition
26 | O=[N+]([O-])/C=C/c1ccc2c(ccn2Cc2ccccc2)c1 | 84.5% (active)
27 | O=C(C1CC1)N1N=C(c2ccc(Br)cc2)CC1(O)C(F)(F)F (configuration not stated) | -12.3%
28 | Cc1cc(NC(=O)C(C)N2C(=O)c3ccccc3S2(=O)=O)no1 (configuration not stated) | -18.2%
29 | CC(=O)Nc1nonc1-c1nc2ccccc2n1Cc1ccccn1 | 19%
30 | Cc1ccc(CNC(=O)CCNS(=O)(=O)c2cccc3nonc23)cc1 | 9.75%
31 | CCCCOc1ccc(C(=O)NN2CCN(C)CC2)cc1 | 1.5%
32 | CCN1CCN(CC(=O)c2cc(OC)c(OC)c(OC)c2)CC1 | -44%
33 | CCN(CC(=O)Nc1c(F)cccc1F)C(=O)c1ccc(S(=O)(=O)N2CCCCC2)cc1 | 6.51%
34 | CN(C)c1nc(N)nc(CSc2ccccn2)n1 | -19.1%
35 | Cc1ccc(C2CC(=O)NC(SCC(=O)OCc3ccccc3)=C2C#N)o1 (configuration not stated) | -11.5%
36 | CCC(=O)Nc1nc2ccccc2n1Cc1ccccc1C | 65.5% (active)
37 | O=C(c1ccc(OC2CCN(C/C=C/c3ccc(F)cc3)CC2)cc1)N1CCCCC1 | -17.6%
38 | O=C(CNC(=O)Cc1ccccc1)NCC(=O)OCC(=O)c1ccccc1Cl | -27.1%
39 | CCOc1ccc2nc(N(CCN(C)C)C(=O)c3ccc4ccccc4c3)sc2c1 | -8.13%
40 | COc1ccc(/C=C2\SC(=S)N(CCC(=O)Nc3ccccn3)C2=O)cc1OC | 28.8%
41 | COc1ccc(C)c(Cn2c(-c3nonc3N)nc3ccccc32)c1 | 76.2% (active)
42 | CC(=O)Cc1nsc(NC(=O)c2ccc(Cl)cc2Cl)n1 | -9.27%
43 | O=C(NCc1ccccc1)c1onc(CSc2nc3ccccc3[nH]2)c1C(=O)NCc1ccccc1 | 21.2%
44 | Cc1oc2c(c1C(=O)N1CCOCC1)C(=O)c1ccccc1C2=O | 101% (active)
45 | COc1ccc(S(=O)(=O)N(C)CC(=O)NCCCN2CCOCC2)cc1Cl | 6.18%
46 | CCOC(=O)c1c(C)[nH]c(C)c1S(=O)(=O)NCCCc1ccco1 | 0.398%
47 | CCCN(CC(=O)Nc1ccc(OC)c(OC)c1)CC(=O)Nc1ccc(F)c(F)c1F | 3.66%
48 | O=[N+]([O-])c1ccc2[nH]c3c(c2c1)CCCC3O (configuration not stated) | 10.7%
49 | Cc1ccc(NC(=O)Cn2nnc(C(=O)NCc3ccco3)c2N)c(C)c1 | -2.22%
50 | Clc1ccc(-c2ncc3ccccn23)c(Cl)c1 | -17.4%

Row | SMILES | inhibition
51 | CCCOc1ccccc1C1CC(=O)Nc2cc3c(cc21)OCO3 (configuration not stated) | 111% (active)
52 | CCOc1cc(/C=C2\SC(N3CCCC(C)C3)=NC2=O)ccc1O (configuration not stated) | -40.1%
53 | COC(=O)COc1cccc2c(=O)n(CC(=O)NCc3ccccc3)ccc12 | -24.3%
54 | COc1ccc(NC(=O)CSc2ccc(-c3ccco3)nn2)c(OC)c1 | 7.22%
55 | O=C(CN1C(=O)C2C3C=CC(C3)C2C1=O)Nc1nc(-c2ccccn2)cs1 (configuration not stated) | 82.4% (active)
56 | Cc1ccc(CS(=O)(=O)c2ncc(Cl)c(C(=O)Nc3nnc(C)s3)n2)cc1 | -37.4%
57 | CN1CCCC(OC(=O)COc2ccc(Br)cc2)C1 (configuration not stated) | 4.45%
58 | CCOC(=O)C(C)n1cnc2c(nnn2-c2cccc(OC)c2)c1=O (configuration not stated) | -35.8%
59 | Brc1ccc2c(c1)[C@H]1OCC[C@H]1[C@@H](c1cccs1)N2 | 72.2% (active)
60 | CC(N)C12CC3CC(CC(O)(C3)C1)C2 (configuration not stated) | 11.6%
61 | CNc1ccc(SC#N)cc1 | 1.02%
62 | COc1ccc(NS(=O)(=O)c2cc3c(cc2C)N(C(C)=O)CCO3)cc1 | 11.8%
63 | Cc1cccc(NC(=O)c2nc(S(=O)(=O)Cc3ccccc3)ncc2Cl)c1 | 84.8% (active)
64 | COC(=O)C1(C)NC(c2ccccc2OC)C2C(=O)N(c3ccccc3)C(=O)C21 (configuration not stated) | 0.536%
65 | CC(=O)c1ccc(S(=O)(=O)N2CCN(C(=O)/C=C/c3ccc4ccccc4n3)CC2)cc1 | 62.4% (active)
66 | CCn1nc(C)c(NC(=O)/C=C/c2ccc(OC)c(COc3ccc(Br)cc3)c2)c1C | 61.8% (active)
67 | CCC1=C(OC(=O)N(CC)CC)N2C(=O)OC(=NCCc3c[nH]c4ccccc34)[C@]2(C)[C@H]2C1=CC[C@H]1C(=O)N(CC)C(=O)[C@H]12 | -3.3%
68 | COc1ccc(-n2nnnc2SCc2nc(N)nc(N3CCOCC3)n2)cc1 | 13.4%
69 | CC(C)(C)NC(=O)NC(=O)CN1CCC(Cc2ccccc2)CC1 | 17.3%
70 | CC(=O)NNC(=O)c1csc(Cc2c(Cl)sc3ccc(Cl)cc23)n1 | 67.1% (active)
71 | CN(CC(=O)NCc1ccncc1)S(=O)(=O)c1ccc(Br)cc1 | -15.9%
72 | Cc1cc(OCc2ccc(C(=O)Nc3ccc(C(=O)O)cc3)o2)ccc1Cl | 32.2%
73 | COc1cc2c(cc1OC)/C(=C/C(=O)c1ccc(NC(C)=O)cc1)NCC2 | 22.9%
74 | COc1ccc(Cc2nnc(N/N=C/c3ccccc3O)[nH]c2=O)cc1OC | 91.4% (active)
75 | Cc1ccc(-c2cn3cc([N+](=O)[O-])ccc3n2)cc1 | 22.1%

Row | SMILES | inhibition
76 | Brc1ccc2nc(N3CCCC3)sc2c1 | -105%
77 | OCCCNc1nc(-c2ccccc2)c2cc(Cl)ccc2n1 | 30.4%
78 | COc1cccc(/C=C/c2ccc3ccccc3n2)c1OC(C)=O | 83.1% (active)
79 | CSCCC(NS(=O)(=O)c1ccc2c(c1)oc(=O)n2C)C(=O)NC1CCCc2ccccc21 (configuration not stated) | 1.15%
80 | COc1cc2ccccc2cc1C(=O)Nc1nc(C)c(C(C)=O)s1 | -106%
81 | Cc1ccc(-c2cc(=O)c3ccc(Cl)cc3[nH]2)cc1 | -19.2%
82 | CC1CN/C(=C\C(=O)c2ccc(Br)cc2)C(=O)N1 (configuration not stated) | 62% (active)
83 | COc1ccc(/C=C/C(=O)Nc2cccnc2)cc1OC | -72.4%
84 | O=C1CCC([N+](=O)[O-])C(c2ccccc2Br)N1 (configuration not stated) | 0.315%
85 | CSc1cc(C)n(-c2ccccc2C)c(=S)c1C(C)=O | -18%
86 | CCOC(=O)c1c(C)[nH]c2c1-c1ccccc1C(=O)C2=O | 99.5% (active)
87 | CCCCn1c(CCCNC(=O)CC)nc2ccccc21 | -5.46%
88 | COc1ccc(-c2cc(=O)oc3cc(OCC(=O)N[C@@H](Cc4c[nH]c5ccccc45)C(=O)O)ccc23)cc1 | 9.25%
89 | COc1ccc(N2CCN(C(=O)[C@@H](NC(=O)c3cc(OC)cc(OC)c3)C(C)C)CC2)cc1 | 5.14%
90 | COc1cc(/C=N/N=C(\N)c2nonc2N)cc(OC)c1OC | -18.9%
91 | Cc1oc2c(F)c(F)c(F)c(F)c2c1S(=O)(=O)Nc1cccc(C(F)(F)F)c1 | 17.3%
92 | CC(C)[C@H](NC(=O)N1CCn2c1nc1ccccc12)C(=O)NC1CC1 | -11.1%
93 | COc1cc(SC)ccc1C(=O)Nc1nc(C)cs1 | 96.2% (active)
94 | CCOC(=O)N1CCN(C(=O)c2ccccc2SCC(=O)NCC2CCCCC2)CC1 | -17.7%
95 | CN(C)CCCN(C(=O)c1ccc(S(=O)(=O)N2CCCCCC2)cc1)c1nc2cc3c(cc2s1)OCCO3 | -27.7%
96 | Cc1ccccc1NC(=O)CCNS(=O)(=O)c1ccc2[nH]c(=O)oc2c1 | 6.01%
97 | CCN1CCN(c2cc3nc(C)n(Cc4ccccc4)c(=O)c3cc2NC(=O)c2ccccc2F)CC1 | 65.1% (active)
